# ± gives the standard deviation.
# What was measured:
# Details in all cases: modulator concentration 10 µM
# [1] = test system: RAW-Dual (murine macrophage reporter line); assay: NF-kB reporter (SEAP) activity fold change vs agonist alone; higher = enhanced NF-kB activity
# Method in brief: (§1)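 Compound reached 10 μM final in each well by pin transfer, onto RAW-Dual murine macrophage reporter cells seeded at 50 000 per well in 384-well plates. After 1 hour at 37 °C, the cells were stimulated overnight with a PRR agonist. SEAP in the supernatant was read with QUANTI-Blue at 620 nm absorbance for NF-κB, and Lucia luciferase was read with QUANTI-Luc luminescence for IRF. Each signal was turned into fold change against the mean agonist-only control on the same plate, and two replicate plates were averaged with propagated errors.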
# [2] = test system: RAW-Dual (murine macrophage reporter line); assay: IRF reporter (Lucia luciferase) activity fold change vs agonist alone; higher = enhanced IRF activity
# Method in brief: as §1
# [3] = test system: RAW-Dual (murine macrophage reporter line); assay: viability score (confluency relative to resting cells, overnight) (fraction); higher = more viable, active = viable (0.7 or more)
# Method in brief: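 Overnight exposure to 10 μM final compound was carried out on RAW-Dual macrophages in 384-well plates. IncuCyte software generated two confluency masks over all wells imaged with IncuCyte. The viability score gives confluency in relation to resting cells. A compound met the cutoff if each mask exceeded 70% of resting cells.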
# [4] = agonist: CpG ODN 1826 0.5 ug/mL
Compound,"NF-kB reporter [1, 4]",NF-kB reporter ([1]; agonist: LPS 0.1 ug/mL),NF-kB reporter ([1]; agonist: MPLA […]),IRF reporter ([2]; agonist: 3'3'-cGAMP 10 ug/mL),IRF reporter ([2]; agonist: LPS 0.1 ug/mL),IRF reporter ([2]; agonist: MPLA […]),viability score [3]
CCC1(O)C(=O)OCc2c1cc1n(c2=O)Cc2cc3cc(O)ccc3nc2-1 (stereo not given),2.02 ± 0.62,1.28 ± 0.11,2.19 ± 0.4,2.67 ± 0.16,2.12 ± 0.24,1.89 ± 0.32,0.851 (active)
CC1CC(=O)C2=C(C1)OC(N)=C(C#N)C2c1ccc(Cl)cc1 (stereo not given),0.905 ± 0.093,1.06 ± 0.075,0.928 ± 0.042,0.721 ± 0.03,1 ± 0.07,0.909 ± 0.13,0.992 (active)
CC(C)CNC(=O)C(=O)Nc1ccc(C(C)C)cc1,1.03 ± 0.12,0.931 ± 0.11,1.01 ± 0.038,0.989 ± 0.15,0.959 ± 0.052,0.958 ± 0.093,1 (active)
Cn1cnc([N+](=O)[O-])c1Sc1ncnc2nc[nH]c12,1.1 ± 0.2,0.844 ± 0.23,0.983 ± 0.077,0.934 ± 0.031,1.2 ± 0.33,0.986 ± 0.23,0.983 (active)
O=C(CCCCCl)NN1c2ccccc2CCc2ccccc21,1.18 ± 0.19,0.984 ± 0.11,1.09 ± 0.084,0.835 ± 0.022,1.18 ± 0.14,1.25 ± 0.29,1.01 (active)
Cc1cc(C)nc(NS(=O)(=O)c2ccc(NC(=O)C=Cc3cccc4ccccc34)cc2)n1,1.14 ± 0.091,1.14 ± 0.083,1.17 ± 0.091,0.248 ± 0.026,1.21 ± 0.12,1.04 ± 0.17,0.956 (active)
CCC(Oc1ccccc1)C(=O)Nc1cc([N+](=O)[O-])ccc1C (stereo not given),0.91 ± 0.059,0.865 ± 0.073,0.987 ± 0.036,0.902 ± 0.042,0.997 ± 0.11,0.973 ± 0.14,1 (active)
CN1CCN(CCCN2c3ccccc3Sc3ccc(Cl)cc32)CC1 [Prestw-399],0.442 ± 0.026,0.845 ± 0.073,1.73 ± 0.048,1.23 ± 0.051,1.1 ± 0.085,1.46 ± 0.15,0.114 (inactive)
CC12CC3CC(C1)CC(CC(=O)O)(C3)C2,1.02 ± 0.18,1.04 ± 0.12,0.994 ± 0.17,0.907 ± 0.029,1.09 ± 0.11,1.3 ± 0.3,0.526 (inactive)
CCCC(C(=O)OCCN(CC)CC)(c1ccccc1)c1ccccc1.Cl,0.851 ± 0.066,0.924 ± 0.11,0.978 ± 0.084,0.972 ± 0.055,1.03 ± 0.27,1.03 ± 0.39,1.02 (active)
Cc1ccc(N2C(=O)C(=Cc3cccc([N+](=O)[O-])c3)SC2=S)cc1,0.957 ± 0.088,0.944 ± 0.08,0.949 ± 0.11,0.623 ± 0.035,1.26 ± 0.19,1.38 ± 0.29,0.996 (active)
CN1CC(=O)N2[C@H](c3ccc4c(c3)OCO4)c3[nH]c4ccccc4c3C[C@@H]2C1=O,0.821 ± 0.2,1.05 ± 0.23,0.976 ± 0.056,0.869 ± 0.026,1.01 ± 0.24,0.922 ± 0.08,0.981 (active)
COc1ccc(CN(CCN(C)C)c2ccccn2)cc1.O=C(O)/C=C\C(=O)O,0.568 ± 0.15,1 ± 0.053,1.01 ± 0.094,0.834 ± 0.073,0.773 ± 0.13,0.78 ± 0.087,0.946 (active)
COc1ccccc1C(=O)Nc1cnc(N2CCN(c3ccccn3)CC2)nc1,0.887 ± 0.038,1.02 ± 0.12,1.2 ± 0.066,0.913 ± 0.086,0.991 ± 0.21,1.12 ± 0.43,0.877 (active)
CCN(CC)CCNC(=O)c1cc(S(C)(=O)=O)ccc1OC.Cl,1.02 ± 0.13,1.16 ± 0.078,0.975 ± 0.021,0.94 ± 0.056,0.989 ± 0.11,1 ± 0.13,0.998 (active)
